# Laboratory results reported in PubChem BioAssay (NCATS).
# Records with an inconclusive call do not appear. A call without a number means that no potency is given here. A number with no mark means an inactive call. Calls of active or inactive are those of the source. Unless noted, calls follow the shape of the dose curve; as a rule, active = well fitted curve in the direction sought with a large enough effect; inconclusive = small, poorly fitted or top-dose-only effect, or another doubt; inactive = no such curve, though single readings can be large; an effect the other way counts as inactive or inconclusive.
# Assays:
# [1] = target: Cytochrome P450 2D6 (Homo sapiens) (UniProt P10635); test: Cytochrome P450 family 2 subfamily D member 6 (CYP2D6) small molecule antagonists: luciferase biochemical (cell-free) qHTS assay (AID 1645840; active = well fitted curve in the direction sought with a large enough effect in the repeat runs; an effect the other way counts as inactive or inconclusive; also: potency is read from the fitted curve at half-maximal effect; nearly all actives have a fitted effect of over 55% in size)
# Chain of Cytochrome P450 2D6 (Homo sapiens) (P10635 whole entry, looked up): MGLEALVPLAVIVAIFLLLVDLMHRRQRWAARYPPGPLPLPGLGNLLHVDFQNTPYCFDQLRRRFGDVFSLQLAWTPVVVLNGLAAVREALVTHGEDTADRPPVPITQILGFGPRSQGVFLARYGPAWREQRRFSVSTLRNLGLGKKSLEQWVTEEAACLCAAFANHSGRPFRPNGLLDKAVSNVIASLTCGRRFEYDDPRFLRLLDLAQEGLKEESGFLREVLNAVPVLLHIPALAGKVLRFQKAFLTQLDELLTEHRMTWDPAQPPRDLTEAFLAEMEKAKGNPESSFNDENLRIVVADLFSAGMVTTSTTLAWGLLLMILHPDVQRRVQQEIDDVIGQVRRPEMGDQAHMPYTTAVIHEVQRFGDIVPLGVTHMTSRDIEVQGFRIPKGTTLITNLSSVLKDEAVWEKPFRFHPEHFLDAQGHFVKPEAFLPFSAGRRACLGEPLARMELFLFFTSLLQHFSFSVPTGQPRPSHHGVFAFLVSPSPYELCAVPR
# In short: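 P450-Glo CYP2D6 system: proluciferin substrate converted by enzyme to luciferin, read by luminescence proportional to activity. Enzyme-substrate mix with compound 10 min at room temperature, then NADPH regeneration 1 h before detection reagent.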
# [2] = target: Cytochrome P450 2C9 (Homo sapiens) (UniProt P11712); test: Cytochrome P450 family 2 subfamily C member 9 (CYP2C9) small molecule antagonists: luciferase biochemical (cell-free) qHTS assay (AID 1645842; active = well fitted curve in the direction sought with a large enough effect in the repeat runs; an effect the other way counts as inactive or inconclusive; also: nearly all actives have a fitted effect of over 55% in size; also: potency is read from the fitted curve at half-maximal effect)
# Chain of Cytochrome P450 2C9 (Homo sapiens) (P11712 whole entry, looked up): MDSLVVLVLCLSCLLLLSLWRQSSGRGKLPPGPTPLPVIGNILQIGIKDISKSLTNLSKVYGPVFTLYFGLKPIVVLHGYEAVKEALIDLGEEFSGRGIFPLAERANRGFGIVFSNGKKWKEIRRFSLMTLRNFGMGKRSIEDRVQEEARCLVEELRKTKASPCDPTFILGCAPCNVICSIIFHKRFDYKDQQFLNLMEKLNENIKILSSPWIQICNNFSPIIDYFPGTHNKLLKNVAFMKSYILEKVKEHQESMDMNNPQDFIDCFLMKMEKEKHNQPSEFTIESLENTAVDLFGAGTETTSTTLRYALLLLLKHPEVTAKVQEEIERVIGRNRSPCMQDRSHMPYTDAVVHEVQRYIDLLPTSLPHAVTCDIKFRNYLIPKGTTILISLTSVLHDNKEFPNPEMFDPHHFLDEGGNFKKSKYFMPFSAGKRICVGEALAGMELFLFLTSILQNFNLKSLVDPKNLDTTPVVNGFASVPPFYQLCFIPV
# In short: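 P450-Glo CYP2C9 system: proluciferin substrate with enzyme in mix containing 0.4% BSA, 10 min at room temperature, then NADPH regeneration solution added and incubated 1 h at 37C. Detection reagent stopped reaction; luminescence read after 20 min as RLU.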
# [3] = Primary qHTS for inhibitors of nuclear receptor binding SET domain protein 2 (NSD2) in an isogenic RCH-ACV NSD2 p.E1099K mutant (9B) (AID 1645876); also: nearly all actives have a fitted effect of over 70% in size
# [4] = target: Calcium and integrin-binding protein 1 (Homo sapiens) (UniProt Q99828); test: Primary qHTS for Identification of Calcium Integrin Binding Protein 1 (CIB1) Competitor (AID 1508620);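 also: GST tagged CIB1 binding a fluorescein labelled alphaIIb integrin peptide tracer; top concentration of the series differs between compounds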
# Chain of Calcium and integrin-binding protein 1 (Homo sapiens) (Q99828 whole entry, looked up): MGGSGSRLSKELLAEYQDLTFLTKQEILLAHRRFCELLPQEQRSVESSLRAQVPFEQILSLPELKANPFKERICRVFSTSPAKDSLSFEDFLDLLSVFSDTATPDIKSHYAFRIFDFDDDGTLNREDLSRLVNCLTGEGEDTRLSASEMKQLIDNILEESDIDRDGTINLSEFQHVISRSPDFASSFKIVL
# In short: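 Fluorescence polarization competition: CIB1-GST (1 uM final) preincubated with compound 15 min at room temperature, then FITC-labeled alphaIIb peptide (100 nM final) added for another 15 min. Polarization read at Ex 480/Em 540.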
# [5] = Primary qHTS for inhibitors of nuclear receptor binding SET domain protein 2 (NSD2) in an RCH-ACV wild type WT cells (2C) (AID 1645877); also: nearly all actives have a fitted effect of over 70% in size; also: potency is read from the fitted curve at half-maximal effect
# [6] = target: Rap guanine nucleotide exchange factor 3 (Homo sapiens) (UniProt O95398); test: Confirmatory qHTS for antagonist of cAMP-regulated guanine nucleotide exchange factor 3 (EPAC1) (AID 1645880); conditions: EPAC1 Rap1B-BODIPY-GDP exchange, fluorescence; also: potency is read from the fitted curve at half-maximal effect; nearly all actives have a fitted effect of over 55% in size
# Chain of Rap guanine nucleotide exchange factor 3 (Homo sapiens) (O95398 whole entry, looked up): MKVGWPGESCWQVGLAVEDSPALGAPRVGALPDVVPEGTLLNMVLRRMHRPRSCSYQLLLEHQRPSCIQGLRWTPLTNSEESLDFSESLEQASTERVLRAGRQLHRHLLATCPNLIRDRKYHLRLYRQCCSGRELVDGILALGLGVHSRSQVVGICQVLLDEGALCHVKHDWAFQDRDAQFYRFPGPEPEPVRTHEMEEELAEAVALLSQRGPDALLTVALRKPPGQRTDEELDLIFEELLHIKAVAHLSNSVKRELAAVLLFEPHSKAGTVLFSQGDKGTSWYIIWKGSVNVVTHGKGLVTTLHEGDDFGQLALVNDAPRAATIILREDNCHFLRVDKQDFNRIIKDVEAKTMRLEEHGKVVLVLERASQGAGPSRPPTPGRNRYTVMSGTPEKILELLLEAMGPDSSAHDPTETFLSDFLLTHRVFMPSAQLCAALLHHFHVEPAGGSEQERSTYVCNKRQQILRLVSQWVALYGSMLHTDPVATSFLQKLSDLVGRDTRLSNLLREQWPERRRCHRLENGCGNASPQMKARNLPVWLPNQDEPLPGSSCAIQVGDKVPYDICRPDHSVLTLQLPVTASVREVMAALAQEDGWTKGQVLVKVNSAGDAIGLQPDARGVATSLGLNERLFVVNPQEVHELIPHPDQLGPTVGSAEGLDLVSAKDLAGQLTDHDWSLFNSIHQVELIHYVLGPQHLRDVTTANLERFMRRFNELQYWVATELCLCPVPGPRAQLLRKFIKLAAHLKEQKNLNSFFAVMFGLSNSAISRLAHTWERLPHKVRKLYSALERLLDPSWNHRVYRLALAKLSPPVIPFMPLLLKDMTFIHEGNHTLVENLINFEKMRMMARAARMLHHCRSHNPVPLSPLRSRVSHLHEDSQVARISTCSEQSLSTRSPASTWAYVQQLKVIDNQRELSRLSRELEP
# In short: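 Released BODIPY-GDP fluoresces less than Rap1-bound BODIPY-GDP; the signal is followed at 480/540 nm at 5-min intervals over 30 min, after 5 min at room temperature. Reactions contain 100 nM EPAC1, 250 nM RAP1B-BODIPY-GDP and 50 uM GDP; results are normalized to ATA and DMSO.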
smiles,measurement,setting,value
COc1ccccc1CN[C@H]1CCCN[C@H]1c1ccccc1,Potency,[1],1.07 µM (active)
same,Potency,[2],inactive
same,Potency,[3],inactive
CCC(=O)N1CCc2cc(OC)c(O)cc2C1,Potency,[1],16.9 µM (active)
C=C1C(O)CCC2(C)CC3(OC)OC(=O)C(C)=C3CC12 (stereo not drawn),Potency,[3],inactive
C=C(CO)C(=O)O[C@H]1C[C@@]23O[C@@H]2CC/C(=C/[C@H]2OC(=O)C(=C)[C@H]12)CO[C@H]3O,Potency,[4],inactive
same,Potency,[5],8.98 µM (active)
CC(=O)OC12CC(C)C(O)C1/C=C(/COC1OC(CO)C(O)C(O)C1O)CCC1C(/C=C(\C)C2=O)C1(C)C (stereo not drawn),Potency,[3],inactive
CC1=C[C@H]2[C@@H](CC1=O)[C@H](C)C[C@H](O)[C@H]2C(C)C,Potency,[4],inactive
same,Potency,[5],inactive
CC[C@@H]1[C@H]2CCCCN3C(=O)C[C@H]([C@@H]4[C@H]1OC(=O)[C@H]4C)[C@@H]23,Potency,[3],inactive
CC1(C)CC[C@]2(C(=O)O)CC[C@]3(C)C(=CCC4[C@@]5(C)C[C@H](O)[C@H](O[C@@H]6O[C@H](CO)[C@@H](O)[C@H](O)[C@H]6O)[C@@](C)(CO)C5[C@H](O)C[C@]43C)[C@@H]2C1 (stereo partly drawn),Potency,[4],inactive
same,Potency,[5],inactive
CCOc1ccc(-c2cc(NC(=O)c3c(F)cccc3F)c(C(=O)O)s2)cc1,Potency,[1],7.56 µM (active)
same,Potency,[6],9.53 µM (active)
C/C=C1/CC2C(=O)Nc3cc(O)c(OC)cc3C(=O)N2C1 (stereo not drawn),Potency,[4],inactive
same,Potency,[5],10.1 µM (active)
CCCc1[nH]nc2c1C(c1cc(Cl)cc(Cl)c1O)C(C#N)=C(N)O2 (stereo not drawn),Potency,[1],2.13 µM (active)
same,Potency,[2],12 µM (active)
COc1cc(Nc2ccc([N+](=O)[O-])cc2C(=O)O)cc2ccccc12,Potency,[2],6.74 µM (active)
same,Potency,[3],inactive
same,Potency,[5],inactive
C[C@@H]1O[C@@H](O[C@@H]2[C@@H](O)[C@H](O[C@H]3[C@H](O[C@H]4CC[C@@]5(C)C(CC[C@]6(C)C5CC=C5[C@@H]7CC(C)(C)CC[C@]7(C(=O)O[C@@H]7O[C@H](CO)[C@@H](O)[C@H](O)[C@H]7O)CC[C@]56C)C4(C)C)O[C@H](C(=O)O)[C@@H](O)[C@@H]3O)OC[C@H]2O)[C@H](O)[C@H](O)[C@H]1O (stereo partly drawn),Potency,[4],inactive
same,"activity change, negative = viability loss",[3],2.27% [at 9.23 µM]
same,"activity change, negative = cell killing",[5],-1.93% [at 9.23 µM]
COC(=O)/C=C/c1ccc(O[C@@H]2O[C@H](CO)[C@@H](O)[C@H](O)[C@H]2O)cc1,Potency,[4],inactive
same,Potency,[5],8.01 µM (active)
COC(=O)C1C(O)CCC2CN3CCc4c([nH]c5ccccc45)C3CC21 (stereo not drawn),Potency,[3],inactive
same,Potency,[5],inactive
CC(C)=CCC[C@](C)(O[C@@H]1O[C@H](CO[C@@H]2O[C@@H](CO)[C@H](O)[C@H]2O[C@@H]2OC[C@@H](O)[C@H](O)[C@H]2O)[C@@H](O)[C@H](O)[C@H]1O)[C@H]1CC[C@]2(C)[C@@H]1[C@H](O)CC1[C@@]3(C)CC[C@H](O[C@@H]4O[C@H](CO)[C@@H](O)[C@H](O)[C@H]4O[C@@H]4O[C@H](CO)[C@@H](O)[C@H](O)[C@H]4O)C(C)(C)C3CC[C@]12C (stereo partly drawn),"activity change, negative = viability loss",[3],-9.17% [at 9.23 µM]
same,"activity change, negative = cell killing",[5],-15.6% [at 9.23 µM]
C[C@@H](CC[C@@H]1[C@@]2(C)CCCC(C)(C)C2CC[C@@]1(C)O)CC(=O)O (stereo partly drawn),Potency,[3],inactive
same,Potency,[5],inactive
C=C(COC(=O)CC(C)C)C1Cc2cc(C(C)=O)ccc2O1 (stereo not drawn),Potency,[3],inactive
same,Potency,[5],inactive
CC1=CC23[C@H](C=C(C(=O)O)[C@@H]2COC(=O)[C@]3(O)CO)[C@@H]1C (stereo partly drawn),Potency,[3],inactive
same,Potency,[5],inactive
C=C1CCC2(OC1)OC1CC3C4CC=C5CC(O)CC(O[C@@H]6OC[C@H](OC(=O)C(O)C(C)CC)[C@H](O)[C@H]6O[C@@H]6O[C@@H](C)[C@H](O)[C@@H](O)[C@H]6O)C5(C)C4CCC3(C)C1C2C (stereo partly drawn),"activity change, negative = viability loss",[3],-3.21% [at 9.23 µM]
same,"activity change, negative = cell killing",[5],-9.66% [at 9.23 µM]
COc1cc2c(c(OC)c1O)C(c1ccc(O)cc1)C1C(=O)OC3C(COC(=O)C1=C2)OC(CO)(OC1OC(COC(=O)/C=C/c2ccc(OC4OC(C)C(O)C(O)C4O)cc2)C(O)C(O)C1O)C3O (stereo not drawn),"activity change, negative = viability loss",[3],-11.1% [at 9.23 µM]
same,"activity change, negative = cell killing",[5],-15.9% [at 9.23 µM]
CC(=O)OC[C@@]12C(=O)C[C@@H](C)[C@]3(C[C@@H](c4ccoc4)OC3=O)[C@H]1CC[C@H](OC(C)=O)[C@]21CO1,Potency,[3],inactive
same,Potency,[5],inactive
CC(C)=C1C[C@@]2(C)C(=CC1=O)CC[C@@H](O)[C@@H]2C,Potency,[3],inactive
same,Potency,[5],inactive
COc1ccc(S(=O)(=O)Nc2nc(-c3cccc([N+](=O)[O-])c3)cs2)cc1OC,Potency,[3],inactive
same,Potency,[5],inactive
OC[C@H]1O[C@@H](O[C@H]2[C@H](O)[C@@H](CO)O[C@@H](OCc3ccccc3)[C@@H]2O[C@@H]2OC[C@](O)(CO)[C@H]2O)[C@H](O)[C@@H](O)[C@@H]1O,Potency,[3],inactive
same,Potency,[5],inactive
CCOC(=O)C(CCc1ccccc1)NC(C)C(=O)N1Cc2ccccc2CC1C(=O)O (stereo not drawn),Potency,[3],inactive
same,Potency,[5],inactive
O=C(O)CCc1ccc(NCc2cccc3c2CCCN3CCOc2ccccc2)cc1F,Potency,[3],inactive
same,Potency,[5],inactive
